Experimental data published in the supplement of paper PMC11732987, “Enantioselective OTUD7B fragment discovery through chemoproteomics screening and high-throughput optimisation” (Communications Chemistry, 2025).

What was measured:
Assay in all cases: log2 ratio of Biotin-Ahx-Ub-VS probe labelling (fragment/DMSO); higher = less target engagement (more negative = stronger competition), active = hit call of the paper (q ≤ 0.05, log2 ratio ≤ -1)
Conditions in all cases: compound concentration: 200 uM; treatment time: 3 h
[1] = target: T1, USP42 (UniProt Q9H9J4)
T1 sequence (whole entry): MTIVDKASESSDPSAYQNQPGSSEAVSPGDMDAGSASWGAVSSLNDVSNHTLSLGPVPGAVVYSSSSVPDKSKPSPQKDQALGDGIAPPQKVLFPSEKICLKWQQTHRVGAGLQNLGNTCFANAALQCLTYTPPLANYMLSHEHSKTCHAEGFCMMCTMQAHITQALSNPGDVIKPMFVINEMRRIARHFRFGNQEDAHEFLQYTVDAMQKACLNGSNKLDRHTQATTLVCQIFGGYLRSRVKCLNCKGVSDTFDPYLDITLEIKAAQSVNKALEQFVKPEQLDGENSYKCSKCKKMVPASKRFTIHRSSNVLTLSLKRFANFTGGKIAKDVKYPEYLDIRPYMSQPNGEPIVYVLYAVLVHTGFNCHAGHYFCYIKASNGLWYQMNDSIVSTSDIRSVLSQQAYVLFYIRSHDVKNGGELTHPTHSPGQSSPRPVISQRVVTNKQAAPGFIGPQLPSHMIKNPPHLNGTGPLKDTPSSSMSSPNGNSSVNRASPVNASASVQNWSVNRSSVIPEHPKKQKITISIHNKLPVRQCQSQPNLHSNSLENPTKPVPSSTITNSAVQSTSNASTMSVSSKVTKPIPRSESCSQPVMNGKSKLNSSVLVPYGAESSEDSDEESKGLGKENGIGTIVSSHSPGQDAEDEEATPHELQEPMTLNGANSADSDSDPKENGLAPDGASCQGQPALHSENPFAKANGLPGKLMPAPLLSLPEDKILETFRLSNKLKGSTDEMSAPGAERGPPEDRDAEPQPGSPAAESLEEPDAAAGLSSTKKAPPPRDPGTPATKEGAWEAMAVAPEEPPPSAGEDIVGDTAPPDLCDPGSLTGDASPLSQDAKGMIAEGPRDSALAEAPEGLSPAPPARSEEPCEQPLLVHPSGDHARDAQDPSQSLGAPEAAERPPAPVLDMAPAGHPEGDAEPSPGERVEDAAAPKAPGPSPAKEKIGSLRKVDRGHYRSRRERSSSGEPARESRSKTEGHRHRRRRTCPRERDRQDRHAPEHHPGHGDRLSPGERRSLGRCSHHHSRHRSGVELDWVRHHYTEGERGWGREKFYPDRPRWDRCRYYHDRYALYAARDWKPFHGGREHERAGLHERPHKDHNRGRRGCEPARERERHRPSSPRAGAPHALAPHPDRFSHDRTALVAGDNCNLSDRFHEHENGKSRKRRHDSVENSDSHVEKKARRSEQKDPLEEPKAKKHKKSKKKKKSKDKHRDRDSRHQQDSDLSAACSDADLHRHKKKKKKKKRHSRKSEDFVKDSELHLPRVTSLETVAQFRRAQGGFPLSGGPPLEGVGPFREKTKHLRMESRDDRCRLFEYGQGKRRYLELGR
How it was run: (§1)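 HEK293T lysate in Tris/CHAPS/IGEPAL buffer with protease inhibitors (495 µg per sample) was given fragment at 200 µM or vehicle for 3 h, in triplicate. It then received Biotin-Ahx-Ub-VS at 0.5 µM final for 1 h. Labelled DUBs were NeutrAvidin-enriched, digested with LysC and trypsin, and run by diaPASEF LC-MS/MS. Values are average log2 fragment/vehicle ratios by unpaired t-test on global-median-normalised Spectronaut quantities of proteins with ≥2 unique peptides.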

[2] = target: USP46 (UniProt P62068)
USP46, sequence (P62068 whole entry): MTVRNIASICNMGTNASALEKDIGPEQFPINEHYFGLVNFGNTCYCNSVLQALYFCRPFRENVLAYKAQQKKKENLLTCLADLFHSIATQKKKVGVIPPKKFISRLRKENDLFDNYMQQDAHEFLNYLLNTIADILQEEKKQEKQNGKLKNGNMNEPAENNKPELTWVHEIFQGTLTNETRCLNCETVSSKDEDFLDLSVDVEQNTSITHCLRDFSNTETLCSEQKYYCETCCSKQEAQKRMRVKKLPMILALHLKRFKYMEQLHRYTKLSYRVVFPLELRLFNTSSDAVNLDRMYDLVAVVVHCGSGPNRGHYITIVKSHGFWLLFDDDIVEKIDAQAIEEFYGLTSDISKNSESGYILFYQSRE
How it was run: as §1

[3] = target: T2, USP47 (UniProt Q96K76)
T2 sequence (whole entry): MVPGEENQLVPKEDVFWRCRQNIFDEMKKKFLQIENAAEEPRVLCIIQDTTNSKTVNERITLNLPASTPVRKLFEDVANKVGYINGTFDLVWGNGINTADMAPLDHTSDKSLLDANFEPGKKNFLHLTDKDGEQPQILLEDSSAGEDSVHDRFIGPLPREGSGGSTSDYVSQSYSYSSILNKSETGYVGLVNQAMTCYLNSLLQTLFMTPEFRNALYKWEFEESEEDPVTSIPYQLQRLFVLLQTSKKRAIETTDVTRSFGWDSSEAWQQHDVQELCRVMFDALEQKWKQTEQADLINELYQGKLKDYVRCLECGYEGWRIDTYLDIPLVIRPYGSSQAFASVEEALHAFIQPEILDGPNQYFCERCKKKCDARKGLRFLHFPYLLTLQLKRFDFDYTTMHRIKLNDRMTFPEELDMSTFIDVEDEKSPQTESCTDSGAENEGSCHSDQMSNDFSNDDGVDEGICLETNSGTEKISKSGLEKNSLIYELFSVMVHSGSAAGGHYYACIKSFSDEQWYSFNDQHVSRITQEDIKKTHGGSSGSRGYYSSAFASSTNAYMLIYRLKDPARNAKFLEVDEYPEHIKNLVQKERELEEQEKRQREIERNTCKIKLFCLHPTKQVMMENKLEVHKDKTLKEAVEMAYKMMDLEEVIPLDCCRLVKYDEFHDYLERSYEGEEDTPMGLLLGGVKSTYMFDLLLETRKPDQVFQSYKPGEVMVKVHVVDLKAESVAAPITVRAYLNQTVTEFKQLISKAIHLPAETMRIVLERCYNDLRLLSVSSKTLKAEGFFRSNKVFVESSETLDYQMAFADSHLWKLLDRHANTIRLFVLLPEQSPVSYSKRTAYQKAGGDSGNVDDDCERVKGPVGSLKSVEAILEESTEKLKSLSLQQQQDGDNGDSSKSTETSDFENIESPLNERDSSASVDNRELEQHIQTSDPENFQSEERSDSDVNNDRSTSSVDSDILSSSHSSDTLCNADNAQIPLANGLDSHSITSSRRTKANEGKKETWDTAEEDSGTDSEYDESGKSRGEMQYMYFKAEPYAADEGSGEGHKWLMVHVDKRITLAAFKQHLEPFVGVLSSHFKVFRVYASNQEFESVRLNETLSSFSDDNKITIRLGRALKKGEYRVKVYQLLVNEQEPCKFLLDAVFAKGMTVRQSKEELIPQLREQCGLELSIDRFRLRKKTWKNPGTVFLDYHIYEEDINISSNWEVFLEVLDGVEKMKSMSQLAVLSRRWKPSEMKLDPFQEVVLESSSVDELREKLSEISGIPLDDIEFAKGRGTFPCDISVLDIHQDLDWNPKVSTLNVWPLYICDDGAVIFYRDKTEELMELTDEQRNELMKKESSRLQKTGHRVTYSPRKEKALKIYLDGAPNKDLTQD
How it was run: as §1

[4] = target: T3, USP48 (UniProt Q86UV5)
T3 sequence (whole entry): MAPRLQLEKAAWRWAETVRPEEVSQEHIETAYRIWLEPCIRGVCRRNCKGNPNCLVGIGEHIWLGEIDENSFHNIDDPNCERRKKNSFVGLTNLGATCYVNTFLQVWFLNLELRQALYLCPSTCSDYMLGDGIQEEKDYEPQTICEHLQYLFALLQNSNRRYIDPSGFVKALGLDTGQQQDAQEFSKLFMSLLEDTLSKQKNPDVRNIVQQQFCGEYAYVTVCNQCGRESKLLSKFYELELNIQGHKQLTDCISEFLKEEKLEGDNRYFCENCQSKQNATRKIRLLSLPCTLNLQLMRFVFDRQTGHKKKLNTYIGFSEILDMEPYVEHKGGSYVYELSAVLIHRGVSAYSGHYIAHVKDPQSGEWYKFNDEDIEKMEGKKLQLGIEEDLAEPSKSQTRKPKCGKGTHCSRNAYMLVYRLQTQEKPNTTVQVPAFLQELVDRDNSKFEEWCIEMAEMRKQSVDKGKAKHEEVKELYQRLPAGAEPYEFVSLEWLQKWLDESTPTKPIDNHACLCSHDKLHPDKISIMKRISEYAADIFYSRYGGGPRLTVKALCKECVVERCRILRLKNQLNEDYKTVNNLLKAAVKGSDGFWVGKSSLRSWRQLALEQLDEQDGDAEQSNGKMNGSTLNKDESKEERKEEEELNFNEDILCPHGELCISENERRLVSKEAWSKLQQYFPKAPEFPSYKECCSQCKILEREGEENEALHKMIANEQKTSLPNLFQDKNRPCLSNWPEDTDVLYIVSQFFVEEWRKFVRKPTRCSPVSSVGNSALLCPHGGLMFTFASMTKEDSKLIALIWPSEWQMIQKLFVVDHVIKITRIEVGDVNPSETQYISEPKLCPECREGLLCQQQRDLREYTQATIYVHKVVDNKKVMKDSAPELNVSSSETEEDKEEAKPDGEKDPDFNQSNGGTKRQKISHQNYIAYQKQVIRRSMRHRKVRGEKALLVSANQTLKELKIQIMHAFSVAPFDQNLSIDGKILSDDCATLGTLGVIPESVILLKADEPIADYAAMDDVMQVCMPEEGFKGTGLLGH
How it was run: as §1

[5] = target: T4, USP5 (UniProt P45974)
T4 sequence (whole entry): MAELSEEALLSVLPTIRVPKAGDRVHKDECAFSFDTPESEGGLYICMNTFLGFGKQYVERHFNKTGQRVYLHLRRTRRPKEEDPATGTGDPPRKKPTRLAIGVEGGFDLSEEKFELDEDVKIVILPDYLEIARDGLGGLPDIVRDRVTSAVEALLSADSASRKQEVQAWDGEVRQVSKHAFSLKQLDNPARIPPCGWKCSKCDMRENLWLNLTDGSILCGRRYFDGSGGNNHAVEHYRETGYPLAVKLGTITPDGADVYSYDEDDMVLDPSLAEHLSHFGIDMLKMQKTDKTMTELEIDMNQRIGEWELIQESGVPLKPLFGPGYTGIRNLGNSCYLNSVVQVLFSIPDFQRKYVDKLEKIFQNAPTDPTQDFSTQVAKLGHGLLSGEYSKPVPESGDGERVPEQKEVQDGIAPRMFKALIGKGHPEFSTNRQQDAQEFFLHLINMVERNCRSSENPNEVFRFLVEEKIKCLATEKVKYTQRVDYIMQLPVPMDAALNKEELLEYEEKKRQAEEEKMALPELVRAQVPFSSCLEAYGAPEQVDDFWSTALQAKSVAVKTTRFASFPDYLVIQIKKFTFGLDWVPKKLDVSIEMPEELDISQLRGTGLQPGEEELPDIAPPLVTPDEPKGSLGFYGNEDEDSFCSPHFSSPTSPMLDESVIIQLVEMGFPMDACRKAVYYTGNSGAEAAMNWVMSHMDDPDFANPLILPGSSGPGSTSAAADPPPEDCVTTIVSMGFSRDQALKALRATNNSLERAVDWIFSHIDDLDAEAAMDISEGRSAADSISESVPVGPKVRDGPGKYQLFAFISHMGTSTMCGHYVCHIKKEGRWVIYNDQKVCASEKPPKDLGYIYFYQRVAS
How it was run: as §1

[6] = target: USP54 (UniProt Q70EL1)
USP54, sequence (Q70EL1 whole entry): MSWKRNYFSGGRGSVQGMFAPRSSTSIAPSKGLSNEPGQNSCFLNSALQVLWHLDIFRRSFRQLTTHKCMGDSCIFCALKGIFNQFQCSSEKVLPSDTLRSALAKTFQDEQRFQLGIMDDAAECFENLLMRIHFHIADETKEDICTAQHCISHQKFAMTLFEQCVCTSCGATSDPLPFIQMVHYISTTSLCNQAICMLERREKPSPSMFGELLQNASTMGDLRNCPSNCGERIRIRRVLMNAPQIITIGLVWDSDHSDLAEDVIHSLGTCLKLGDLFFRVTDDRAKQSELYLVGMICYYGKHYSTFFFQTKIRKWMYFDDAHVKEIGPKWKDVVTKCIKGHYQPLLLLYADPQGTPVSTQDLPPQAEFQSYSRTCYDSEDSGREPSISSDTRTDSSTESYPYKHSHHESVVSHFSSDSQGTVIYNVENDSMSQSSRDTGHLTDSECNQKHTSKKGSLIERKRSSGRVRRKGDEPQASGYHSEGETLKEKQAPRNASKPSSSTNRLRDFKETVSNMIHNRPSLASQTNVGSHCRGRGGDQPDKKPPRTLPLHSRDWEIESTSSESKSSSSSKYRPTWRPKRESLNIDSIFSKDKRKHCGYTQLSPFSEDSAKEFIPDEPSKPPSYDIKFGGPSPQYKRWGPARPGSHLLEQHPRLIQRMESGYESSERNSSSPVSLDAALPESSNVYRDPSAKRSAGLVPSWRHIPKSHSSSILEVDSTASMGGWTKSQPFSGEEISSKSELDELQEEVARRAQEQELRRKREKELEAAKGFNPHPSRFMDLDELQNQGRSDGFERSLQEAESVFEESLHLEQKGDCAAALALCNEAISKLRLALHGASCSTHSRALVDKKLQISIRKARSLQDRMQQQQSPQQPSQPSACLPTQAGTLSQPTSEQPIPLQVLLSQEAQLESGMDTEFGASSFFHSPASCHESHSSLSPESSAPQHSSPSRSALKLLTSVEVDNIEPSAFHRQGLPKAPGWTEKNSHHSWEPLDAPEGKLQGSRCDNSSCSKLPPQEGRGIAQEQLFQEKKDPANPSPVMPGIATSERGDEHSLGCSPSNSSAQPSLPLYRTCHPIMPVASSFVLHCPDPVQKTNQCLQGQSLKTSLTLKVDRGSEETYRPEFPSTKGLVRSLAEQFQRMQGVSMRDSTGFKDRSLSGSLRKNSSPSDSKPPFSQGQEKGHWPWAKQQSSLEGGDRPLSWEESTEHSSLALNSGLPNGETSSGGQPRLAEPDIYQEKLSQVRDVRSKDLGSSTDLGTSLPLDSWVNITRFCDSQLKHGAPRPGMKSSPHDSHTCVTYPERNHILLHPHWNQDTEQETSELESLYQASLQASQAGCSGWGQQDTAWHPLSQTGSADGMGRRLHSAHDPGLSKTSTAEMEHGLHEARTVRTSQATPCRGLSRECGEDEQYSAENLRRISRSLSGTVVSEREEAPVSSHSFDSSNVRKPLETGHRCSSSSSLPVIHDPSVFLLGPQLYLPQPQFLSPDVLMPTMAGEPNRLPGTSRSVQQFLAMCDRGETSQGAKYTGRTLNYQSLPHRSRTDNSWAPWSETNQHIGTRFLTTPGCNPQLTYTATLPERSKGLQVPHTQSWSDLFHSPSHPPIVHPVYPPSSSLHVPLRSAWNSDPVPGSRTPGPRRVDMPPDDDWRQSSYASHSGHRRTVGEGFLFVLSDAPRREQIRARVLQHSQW
How it was run: as §1

[7] = target: USP7 (UniProt Q93009)
USP7, sequence (Q93009 whole entry, looked up): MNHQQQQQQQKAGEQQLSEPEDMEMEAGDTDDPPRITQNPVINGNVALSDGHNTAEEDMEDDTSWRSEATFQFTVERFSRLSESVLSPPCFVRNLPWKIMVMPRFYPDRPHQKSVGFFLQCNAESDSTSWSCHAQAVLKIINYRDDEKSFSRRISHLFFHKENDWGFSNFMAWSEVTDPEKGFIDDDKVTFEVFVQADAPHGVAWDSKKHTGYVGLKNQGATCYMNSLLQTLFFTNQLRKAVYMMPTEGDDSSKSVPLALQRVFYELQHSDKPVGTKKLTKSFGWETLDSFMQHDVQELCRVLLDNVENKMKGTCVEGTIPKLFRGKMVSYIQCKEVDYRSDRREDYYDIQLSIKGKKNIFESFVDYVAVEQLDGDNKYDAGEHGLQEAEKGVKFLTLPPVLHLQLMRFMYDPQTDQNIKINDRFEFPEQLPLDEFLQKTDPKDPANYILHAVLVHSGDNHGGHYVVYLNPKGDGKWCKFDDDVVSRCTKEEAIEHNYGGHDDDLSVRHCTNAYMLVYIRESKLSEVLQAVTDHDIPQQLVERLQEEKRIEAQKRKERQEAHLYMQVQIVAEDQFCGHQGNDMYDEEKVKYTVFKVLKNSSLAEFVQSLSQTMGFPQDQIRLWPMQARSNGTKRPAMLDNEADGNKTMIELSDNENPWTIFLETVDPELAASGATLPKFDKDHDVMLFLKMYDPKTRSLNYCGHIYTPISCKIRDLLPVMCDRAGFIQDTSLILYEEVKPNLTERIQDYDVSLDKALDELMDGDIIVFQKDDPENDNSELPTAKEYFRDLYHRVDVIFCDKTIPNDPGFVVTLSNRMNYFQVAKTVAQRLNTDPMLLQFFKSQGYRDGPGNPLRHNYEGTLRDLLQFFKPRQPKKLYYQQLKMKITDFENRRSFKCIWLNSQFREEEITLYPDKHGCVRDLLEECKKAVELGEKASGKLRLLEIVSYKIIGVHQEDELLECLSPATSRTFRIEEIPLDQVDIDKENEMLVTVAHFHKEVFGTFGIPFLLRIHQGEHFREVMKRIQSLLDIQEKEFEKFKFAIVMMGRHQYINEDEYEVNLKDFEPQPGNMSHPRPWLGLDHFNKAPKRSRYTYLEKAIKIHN
How it was run: as §1

[8] = target: T5, USP8 (UniProt P40818)
T5 sequence (whole entry): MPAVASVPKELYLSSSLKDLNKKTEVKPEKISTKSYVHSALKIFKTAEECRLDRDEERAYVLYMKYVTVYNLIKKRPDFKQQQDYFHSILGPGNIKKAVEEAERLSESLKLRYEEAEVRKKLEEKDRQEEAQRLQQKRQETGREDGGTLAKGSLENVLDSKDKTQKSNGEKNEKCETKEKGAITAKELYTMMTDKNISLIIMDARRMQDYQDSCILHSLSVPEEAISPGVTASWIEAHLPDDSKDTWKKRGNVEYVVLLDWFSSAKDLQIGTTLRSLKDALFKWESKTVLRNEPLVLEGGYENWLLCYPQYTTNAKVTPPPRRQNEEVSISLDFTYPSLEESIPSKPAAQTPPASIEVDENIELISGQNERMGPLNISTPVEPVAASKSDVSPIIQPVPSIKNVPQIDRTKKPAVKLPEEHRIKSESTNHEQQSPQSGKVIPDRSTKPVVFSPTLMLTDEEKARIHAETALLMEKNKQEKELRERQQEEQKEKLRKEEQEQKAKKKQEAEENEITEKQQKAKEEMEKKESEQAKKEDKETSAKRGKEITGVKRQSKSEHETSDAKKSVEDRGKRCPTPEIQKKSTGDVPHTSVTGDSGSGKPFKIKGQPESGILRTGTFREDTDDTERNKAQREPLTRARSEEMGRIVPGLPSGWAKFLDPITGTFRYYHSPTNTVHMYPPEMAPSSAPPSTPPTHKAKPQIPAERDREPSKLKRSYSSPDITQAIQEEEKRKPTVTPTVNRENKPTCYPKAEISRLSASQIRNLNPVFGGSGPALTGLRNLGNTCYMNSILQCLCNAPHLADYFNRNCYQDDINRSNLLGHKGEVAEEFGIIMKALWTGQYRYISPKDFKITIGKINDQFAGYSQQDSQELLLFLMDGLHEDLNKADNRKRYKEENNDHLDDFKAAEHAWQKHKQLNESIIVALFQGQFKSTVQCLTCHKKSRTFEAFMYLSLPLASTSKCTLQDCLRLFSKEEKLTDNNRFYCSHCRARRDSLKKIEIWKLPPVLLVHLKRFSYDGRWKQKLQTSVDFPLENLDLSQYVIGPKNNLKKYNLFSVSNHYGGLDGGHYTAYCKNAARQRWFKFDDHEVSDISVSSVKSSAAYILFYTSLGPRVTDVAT
How it was run: as §1

[9] = target: USP9X (UniProt Q93008)
How it was run: as §1

[10] = target: UniProt O00487
UniProt O00487, sequence (O00487 whole entry): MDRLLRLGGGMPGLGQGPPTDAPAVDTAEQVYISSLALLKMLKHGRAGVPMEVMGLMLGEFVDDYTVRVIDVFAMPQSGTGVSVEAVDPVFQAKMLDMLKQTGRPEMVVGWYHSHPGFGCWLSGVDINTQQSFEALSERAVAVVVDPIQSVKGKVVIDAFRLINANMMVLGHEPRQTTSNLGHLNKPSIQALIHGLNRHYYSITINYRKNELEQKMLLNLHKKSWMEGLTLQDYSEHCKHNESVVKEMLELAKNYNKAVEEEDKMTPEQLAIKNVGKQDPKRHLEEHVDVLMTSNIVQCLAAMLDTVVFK
How it was run: as §1

Measured: log2 ratio of Biotin-Ahx-Ub-VS probe labelling

N#Cc1ccc(Cl)cc1NC(=O)CCl
inactive: [1] -0.385 | [2] 0.0423 | [3] -0.413 | [4] -0.305 | [5] -0.153 | [6] -0.514 | [7] -0.47 | [8] -0.0467 | [9] -0.0196 | [10] 0.0781
